The panel holds about 83,000 compounds, 20% with a hit somewhere; the sample as a whole holds those more often.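 Activity criterion: percent growth below 10, measured after cells in 96-well plates were exposed to a single compound concentration for 48 hours.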 Values without a mark were called inactive. The source made the active and inactive calls.

The subject of this experiment is HL-60(TB) leukemia. In words: NCI-60 one-dose screen, 48 h (100 = growth as untreated, 0 = no growth, -100 = all killed). To be noted: 10 µM unless noted.
As for `CCNC(=O)N1CCc2cc(OC)c(OCCc3ccc(OC)nc3)cc2C1c1ccc(OC)cc1C` (stereo not given), the growth was 11.5%.
On to `CCNCCOc1ccc(/C(=C(/CC)c2ccc(Cl)cc2)c2ccc(OCCCN(C)C)cc2)cc1`, for which the growth is -61.5% (active).
Turning to `C[C@H]1c2[nH]c3ccccc3c2C[C@H]2C(=O)N(CCCCCCC(=O)NO)CC(=O)N21`, the growth is 108%.
For the compound `CC(c1ccccc1)N1CSc2nc3ncncc3n2C1` (stereo not given), the growth is 17.4%.
With `C=C(C=O)[C@@H]1CC[C@]2(CO)CC[C@]3(C)[C@H](CC[C@@H]4[C@@]5(C)CCCNC(C)(C)[C@@H]5CC[C@]43C)[C@@H]12` the figure was -10.2% (active).
The same measure for `O=c1c2ccccc2nc(COc2ccccc2)n1/N=C/C=C/c1ccccc1`: 107%.
The same measure for `CC1=Cc2ccccc2OC12C=Cc1ccccc1O2` (stereo not given): 106%.
`CN(C)CCCOc1ccc2c(c1)CN(C(=O)c1cc(C(=O)N3Cc4cccc(F)c4C3)ccc1O)C2`: the growth was 107%.
Take `O=C1c2c(c3c4cccnc4[nH]c3c3ccc4ccccc4c23)C(=O)N1CCN1CCOCC1`: the growth is 42.2%.
For the compound `COc1c(N2CC3CCCNC3C2)c(F)cc2c(=O)c(C(=O)N/N=C/c3ccc4c(c3)OCO4)cn(C3CC3)c12` (stereo not given), the growth was 75.8%.
On to `COc1ccc(/C=C/C(=O)c2ccc(NC(=O)CSc3nnc(-c4ccc5nc(-c6ccc(Cl)cc6)[nH]c5c4)o3)cc2)cc1`, for which the growth is 78.6%.
`N#Cc1c(-c2ccc(F)cc2)nc2c(C#N)c(Nc3ccccc3)nn2c1N`: the growth was 104%.
Regarding `Fc1ccc(-c2cc3nc(C(Cl)Cl)nc(-c4ccc(F)cc4)n3n2)cc1`, the growth is -1.81% (active).
Turning to `COc1ccc(C2CC(c3cccc(OCCCCOc4cccc(C5=NOC(c6ccc(OC)cc6)C5)c4)c3)=NO2)cc1` (stereo not given), the growth is 89.6%.
With `N/C(=N\C(N)=N\c1nc2ccccc2s1)c1ccc2ccccc2c1` the figure was 99.8%; with `O=C(CCCCCCN1CC(=O)N2[C@@H](c3cc(F)cc(F)c3)c3[nH]c4ccccc4c3C[C@H]2C1=O)NO`, 16.2%; with `CN(C)CCCNc1c2ccc(Cl)cc2nc2c1oc1ccc(Cl)cc12`, -53.9% (active).
For `CC(C)Sc1nc(Nc2ccc(S(N)(=O)=O)cc2)c(C#N)c(-c2ccc(F)cc2)n1`, the growth was 45.4%.
The same measure for `CCOC(=O)c1c(N)c(C#N)cn1-c1cc(OC)c(OC)c(OC)c1`: 96.1%.
For `O=C(N/N=C/c1ccc([N+](=O)[O-])o1)c1[nH]c2ccc(Br)cc2c1-c1ccccc1`, the growth is -42.1% (active).
In the case of `CCOC(=O)c1csc(NC(=O)CSc2nc3sc4c(c3c(=O)n2-c2ccc(Cl)cc2)CCCC4)n1`, the growth was 92.1%.
In the case of `CN(C)CCNC(=O)c1ccc(-c2nc3ccc4[nH]ncc4c3c3c2COCC3)cc1`, the growth was -32.6% (active).
With `O=C(COc1ccc(C2SCC(=O)N2c2ccccc2)cc1)c1ccccc1` (stereo not given) the figure was 96.2%; with `CCn1c2ccc(/C=N/OCCCN(C)C)cc2c2cc(/C=N/OCCCN(C)C)ccc21`, -36.9% (active); with `N#Cc1c(-c2ccc(F)cc2)cc(-c2c[nH]c3ccccc23)nc1-c1c[nH]c2ccccc12`, 98.9%.

Values taken from PubChem BioAssay (NCI).
